Assay outcomes deposited in PubChem BioAssay by National Center for Advancing Translational Sciences (NCATS).
Pol kappa inh-1 – inhibitors of human DNA polymerase kappa | Q9UBT6 | purified Pol kappa, fluorescent DNA synthesis assay, 10 min | Potency, µM (titrated, usually from 107 µM), for inactives: at the top dose activity, negative = inhibition, most hits filed as inhibitors | 400,000 tested, 0.53% active; note: potency is the fitted concentration of half-maximal effect; % is set by controls: 0 for no effect and ±100 for the full control effect
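Kinetic fluorescence screen: compound preincubated 15 min RT with 10 nM enzyme; 50 nM substrate (final) initiates; reads at 0/10 min.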
L3MBTL1 block – L3MBTL1 (human) inhibition | AID 485360 | 230,000 tested, 0.66% active | Potency, µM (titrated, usually from 57.1 µM), inactives show at the highest dose activity, negative = inhibition, most hits filed as inhibitors | AlphaScreen L3MBTL1–H3K9me1 peptide binding | Q9Y468; note: potency is the fitted concentration of half-maximal effect; % is set by controls: 0 for no effect and ±100 for the full control effect; nearly all actives have a fitted effect of over 60% in size
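First, the protein-peptide complex forms for 30 min at room temperature (L3MBTL1 50 nM, biotinylated H3K9me1 peptide 75 nM). Next, compounds are pin-transferred and incubated 30 min. Finally, AlphaScreen beads are added and read after 30 min.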
Pol eta inh-1 – DNA polymerase eta (human) inhibition | Q9Y253 | recombinant Pol eta, fluorescent DNA replication assay | Potency, µM (top dose mostly 114 µM), for the others: top-dose activity change, negative = inhibition, most hits filed as inhibitors | 390,000 tested, 1.2% active | AID 588591; note: potency is the fitted concentration of half-maximal effect; % is set by controls: 0 for no effect and ±100 for the full control effect
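Pol eta at 10 nM preincubated with compounds 15 min at room temperature; reaction started with fluorescent substrate (50 nM final) and read kinetically at 0 and 10 min.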
POLI inh – blocks human DNA polymerase iota activity; Q9UNA4; Pol iota fluorescent replication assay, 10 min; AID 588590; 390,000 tested, 1% active; Potency, µM (highest dose often 115 µM), for the others: at the highest dose activity, negative = inhibition, most hits filed as inhibitors; note: potency is the fitted concentration of half-maximal effect
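Fluorescent replication assay read twice, at 0 min and 10 min after adding 50 nM (final) substrate. Enzyme (10 nM) and compounds were first incubated 15 min at room temperature; enzyme-free buffer wells were negative controls.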
WRN inhibitor – blocks human WRN helicase. WRN helicase unwinding, fluorescent forked duplex, kinetic. Potency, µM (series often up to 114 µM), inactives show top-dose activity change, negative = inhibition, actives largely listed as inhibitors. Q14191. AID 651768. 360,000 tested, 0.46% active; note: potency is the fitted concentration of half-maximal effect; % is set by controls: 0 for no effect and ±100 for the full control effect; nearly all actives have a fitted effect of over 55% in size
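WRN at 20 nM final was preincubated with compound for 15 min at room temperature; reaction started with 100 nM forked duplex oligonucleotide carrying fluorophore and quencher plus 2 mM ATP (final). Unwinding followed kinetically by red fluorescence (ex 525/em 598 nm).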
Pol beta inh – blocks human DNA polymerase beta activity | P06746 | Pol beta primer extension/strand displacement, fluorescence kinetic | Potency, µM (highest dose often 114 µM), for inactives: at the highest dose activity change, negative = inhibition, most hits filed as inhibitors | 340,000 tested, 1.3% active | AID 485314; note: potency is the fitted concentration of half-maximal effect; % is set by controls: 0 for no effect and ±100 for the full control effect
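10 nM enzyme + cpd, 15 min RT; start with substrate 50 nM final; read 0 min and after 10 min RT. Corrected, normalized data; 4-parameter Hill curve fit.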
GALK inh confirm – galactokinase (human) inhibition, confirmation. shares compounds with Pol eta inh-1. purified GALK, Kinase-Glo ATP depletion luminescence. Potency, µM (titrated, usually from 115 µM), inactives show top-dose activity, negative = inhibition, actives largely listed as inhibitors. 150 tested, 70% active. AID 2015
Target sequence (P51570 whole entry, looked up): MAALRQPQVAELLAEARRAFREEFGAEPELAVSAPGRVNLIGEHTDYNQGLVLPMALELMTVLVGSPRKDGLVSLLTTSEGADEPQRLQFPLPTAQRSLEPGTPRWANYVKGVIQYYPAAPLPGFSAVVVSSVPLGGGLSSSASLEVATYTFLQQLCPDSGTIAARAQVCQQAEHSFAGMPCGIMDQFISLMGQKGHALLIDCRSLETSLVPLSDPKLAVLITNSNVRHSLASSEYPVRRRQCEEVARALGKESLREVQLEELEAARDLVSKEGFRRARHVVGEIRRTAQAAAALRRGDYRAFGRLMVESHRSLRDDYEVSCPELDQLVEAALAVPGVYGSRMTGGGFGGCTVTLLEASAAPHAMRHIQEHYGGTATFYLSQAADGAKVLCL
GALK redox cs – generates H2O2 by redox cycling, flagging GALK artifacts. shares compounds with Pol eta inh-1. Phenol red-HRP H2O2 redox cycling, absorbance 600 nm. Potency, µM (doses to about 115 µM), for inactives: at the top dose activity change, negative = H2O2 signal, most hits filed as inhibitors. 150 tested, 40% active. AID 2035
HEK293 tox – HEK-293 cytotoxicity, GALK inhibitor secondary; 170 tested, 10% active; HEK-293 viability, ATP luminescence (CellTiter-Glo), 24/48 h; Potency, µM (doses to about 46.1 µM), without a hit: at the highest dose activity change, negative = cytotoxicity, hits mostly inhibitors; shares compounds with Pol eta inh-1; AID 2547; note: potency is the fitted concentration of half-maximal effect; % is set by controls: 0 for no effect and ±100 for the full control effect
Pol kappa inh-2 – Pol kappa (human) inhibition, cherry-pick confirmation | shares compounds with Pol eta inh-1 | purified Pol-kappa, fluorescent strand-displacement substrate | Potency, µM, usual class: inhibitors | 920 tested, 76% active | AID 720501; note: potency is the fitted concentration of half-maximal effect
Pol eta inh-2 – confirmation of human DNA polymerase eta inhibitors; Potency, µM, most hits filed as inhibitors; shares compounds with Pol eta inh-1; AID 720502; 2,600 tested, 64% active; Pol eta primer extension, TAMRA/BHQ fluorescence, 10 min; note: potency is the fitted concentration of half-maximal effect
* hit, by the source's call; ? = inconclusive; / = no result shown; [ ] = remark or other dose. Sampled rows, rich in hits. Any-hit rate of the full collection: about 2.5%. Calls come from the whole dose curve; as a rule, active = well fitted curve in the direction sought with a large enough effect; inconclusive = small, poorly fitted or top-dose-only effect, or another doubt; inactive = no such curve, though single readings can be large; an effect the other way counts as inactive or inconclusive.

SMILES	Pol kappa inh-1	L3MBTL1 block	Pol eta inh-1	POLI inh	WRN inhibitor	Pol beta inh	Pol eta inh-2	others
C[C@H](NC(=O)C1CCC(CNC(=O)[C@@H]2CCCN2C(=O)OC(C)(C)C)CC1)C(=O)O (stereo not given in full)	2%	/	-13%	22%	-2%	-28%	/	GALK inh confirm=-2%;GALK redox cs=2%;HEK293 tox=2%
CCOC(=O)N1CCN(CC(O)COc2ccc(C(C)C)c(C)c2)CC1 (stereo not given)	-1%	/	-15%	-30%	-1%	-17%	/
O=C(O)c1cn[nH]c1-c1cccc([N+](=O)[O-])c1	?	/	20µM*	25µM*	?	-15%	67*
COc1ccc(CNC(=O)C23CC4CC(CC(Br)(C4)C2)C3)cc1	-1%	/	-14%	4%	-6%[57.1 µM]	35%	/
COc1ccc(-c2cc3nc4n(c(=O)c3s2)CCC4)cc1	-1%	-7%	-4%	-5%[58.9 µM]	1%	-16%	/
CCC1=NN2C(=N)/C(=C\c3cccn3-c3cccc(Cl)c3)C(=O)N=C2S1	-43%	-16%	32µM*	?	-8%[11.6 µM]	22µM*	?
O=C(Nc1ccccc1)c1ccccc1O	-7%	-1%	-11%	-9%	-1%	0%	/
CCc1ccc(N2CC(C(=O)OCc3csc(CC(=O)Nc4ccccc4C)n3)CC2=O)cc1 (stereo not given)	-20%	10%	-15%	-12%	4%	/	/
Cc1ccc(C(=O)NC2(O)C(=O)c3ccccc3C2=O)cc1C	-9%	/	45µM*	2µM*	-5%[11.6 µM]	12%	?	GALK inh confirm=27µM*;GALK redox cs=12µM*;HEK293 tox=3%
Cc1ccc(C(=O)NCc2occc2C(=O)O)o1	?	/	28µM*	?	-7%[11.6 µM]	20µM*	30*	Pol kappa inh-2=24*
O=C(NC1(O)C(=O)c2ccccc2C1=O)c1ccc(C(F)(F)F)cc1	-15%	/	45µM*	1.8µM*	?	34%	?	GALK inh confirm=19µM*;GALK redox cs=11µM*;HEK293 tox=-7%
O=C1/C(=C\c2ccccn2)SC(=S)N1c1ccc(S(=O)(=O)Nc2nccs2)cc1	?	/	18µM*	?	?	?	85*
CC[C@@H](C)[C@H](C(CC(=O)N1CCCC1[C@@H](OC)[C@H](C)C(=O)N[C@H](Cc1ccccc1)c1nccs1)OC)N(C)C(=O)[C@H](NC(=O)[C@@H](C(C)C)N(C)C)C(C)C (stereo not given in full)	-10%	/	-16%	7%	1%	/	/
Cc1cccc(NC(=O)CCc2nnc3ccc(NCc4ccco4)nn23)n1	1%	/	25µM*	36%	-7%[11.6 µM]	?	76*
CC1(CC(=O)N/N=C/c2cc([N+](=O)[O-])c(O)cc2O)OCCO1	?	?	22µM*	?	?	4.5µM*	?
O=C(c1ccc2nc(-c3ccco3)c(-c3ccco3)nc2c1)N1CCN(c2ncccn2)CC1	?	-19%	?	?	45µM*	40µM*	?
Cc1cc(NC(=O)COC(=O)Cn2c(C)csc2=O)ccc1Br	-11%	/	-10%	5%	-34%	5%	/
Cc1ccc(-n2nc3c(=O)n(CC(=O)NCc4ccco4)nc(C)c3c2C)cc1	4%	/	0%	22%	/	19%	/
Cc1ccc(C(=O)CSC2=C(C#N)C(c3ccco3)CC(=O)N2)c(C)c1 (stereo not given)	?	?	79µM*	18µM*	?	32µM*	?
O=C1NN(c2cccc(Br)c2)C(=O)/C1=C/c1ccc(-c2cc([N+](=O)[O-])ccc2O)o1	79µM*	/	10µM*	?	?	?	30*
O=C(O)CCc1nnc(SCC(=O)Nc2ccc(Cl)c(C(F)(F)F)c2)[nH]c1=O	-10%	-3%	1%	0%	-18%	13%	/	GALK inh confirm=?;GALK redox cs=2%;HEK293 tox=-8%
Cc1cccc(Cn2c(C)c(C)c3cc(C(=O)NCc4ccco4)ccc32)c1	-15%	/	79µM*	-10%	/	?	?
CCS(=O)(=O)C1=NN2C(=N)/C(=C\c3ccc(OC(=O)c4ccco4)c(Br)c3)C(=O)N=C2S1	/	/	/	/	/	89µM*	/	GALK inh confirm=30µM*;GALK redox cs=0%;HEK293 tox=-10%
CS(=O)(=O)c1cccc(NC(=O)c2ccc(Cl)c(Cl)c2)c1	-7%	-1%	-7%	71%	-9%	3%	/
CCCCc1ccc(NC(=O)CSc2nnc3[nH]c(=O)cc(C)n23)cc1	-6%[60.1 µM]	/	7%	7%	/	8%	/
SMILES	Pol kappa inh-1	L3MBTL1 block	Pol eta inh-1	POLI inh	WRN inhibitor	Pol beta inh	Pol eta inh-2	others
O=[N+]([O-])c1ccc(O)c(C=NNc2ccc(S(=O)(=O)O)cc2)c1	?	/	6.3µM*	22µM*	-29%	/	54*	Pol kappa inh-2=21*
CC(C)c1ccc(C(=O)N2CCCC(c3cc(C(=O)Nc4ccc5c(c4)OCO5)no3)C2)cc1 (stereo not given)	/	/	/	/	-3%[57.1 µM]	/	/
O=C(Nc1ccc(C(=O)N2CCCCC2)cc1)c1ccccc1	-5%	/	3%	3%	-3%	/	/
Cc1onc(-c2ccccc2)c1C(=O)Nc1cc(C(F)(F)F)ccc1N1CCOCC1	-11%	-9%	-17%	25%	-2%	?	/
Cc1ccc(C)c(-n2c3nc(=O)[nH]c(=O)c-3cc3cc([N+](=O)[O-])ccc32)c1	?	?	13µM*	20µM*	79µM*	35µM*	60*
COc1ccccc1-c1cncnc1-n1ccnc1	-4%[60.1 µM]	/	/	/	/	/	/
Cc1nn(CC(=O)NC2C(=O)N3C(C(=O)O)=C(CSc4nnnn4C)CSC23)cc1Br (stereo not given)	-19%	/	?	-26%	-7%[11.6 µM]	32µM*	76*
O=C(Nc1ccccc1)/C(=C\c1ccc2c(c1)OCO2)NC(=O)c1ccco1	-4%	2%	3%	-21%	-10%	2%	/
